LASV entry inh = qHTS for Inhibitors of binding or entry into cells for Lassa Virus | Lassa virus pseudotype entry inhibition, cell reporter | Potency, µM (doses to about 37.9 µM), without a hit: top-dose activity change, negative = inhibition, usual class: inhibitors | 300,000 tested, 1.2% active | AID 540256, 2011; calls by dose curve; tested in HEK293 cells; further: potency means the concentration at half of the fitted maximal effect; nearly all actives have a fitted effect of over 50% in size
HCMV antiviral = qHTS Assay for inhibitors of the human cytomegalovirus (HCMV) | AID 1259415, 2018 | HFF cells, HCMV-luciferase reporter, 72 h; hits give low values | activity change, negative = inhibition, % at 57.5 µM | 410,000 tested, 4.5% active; in the data active means activity change below about -60%; inconclusive means no clear call, values can overlap the other calls; inactive means above about -39%
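Screen run at 2 compound doses on HFFs infected with reporter HCMV, MOI 1 PFU/cell. Luciferase activity from cell lysates at 72 h post infection gave inhibition relative to buffer-only and Salinomycin wells.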
FMDV inh = High Throughput Screening for Foot and Mouth Disease Virus Antivirals; FMDV antiviral cell-based qHTS; Potency, µM (doses to about 57.9 µM), for inactives: at the highest dose activity change, negative = inhibition, usual class: inhibitors; 410,000 tested, 1.2% active; calls by dose curve; tested in HEK293T cells; further: read-out not given here; potency means the concentration at half of the fitted maximal effect; nearly all actives have a fitted effect of over 45% in size
Marburg entry inh = qHTS for inhibitors of binding or entry into cells for Marburg Virus | Marburg virus pseudotyped entry inhibition, cell reporter | Potency, µM (top dose mostly 37.8 µM), for the others: at the highest dose activity change, negative = inhibition, most hits filed as inhibitors | 300,000 tested, 1.8% active | AID 540276, 2011; calls by dose curve; tested in HEK293 cells; further: potency means the concentration at half of the fitted maximal effect
Vaccinia mCherry = qHTS for Stage-Specific Inhibitors of Vaccinia Orthopoxvirus: mCherry Reporter Primary qHTS; Potency, µM (series often up to 36.5 µM), for the others: top-dose activity change, negative = inhibition, usual class: inhibitors; 310,000 tested, 0.63% active; Vaccinia virus mCherry reporter infection, fluorescence; calls by dose curve; tested in A549 cells; further: potency means the concentration at half of the fitted maximal effect; nearly all actives have a fitted effect of over 35% in size
Vaccinia Venus = qHTS for Stage-Specific Inhibitors of Vaccinia Orthopoxvirus: Venus Reporter Primary qHTS; Vaccinia virus Venus reporter expression, fluorescence; Potency, µM (doses to about 36.5 µM), without a hit: at the highest dose activity change, negative = inhibition, usual class: inhibitors; 330,000 tested, 0.46% active; calls by dose curve; tested in A549 cells; further: potency means the concentration at half of the fitted maximal effect; nearly all actives have a fitted effect of over 30% in size
The depositor's hits bear a star; i = inactive; ? = inconclusive; · = no result given; [ ] = remark or other dose. This is a sample that favours compounds with a hit; in the whole collection about 6.5% have one here. On the % scale 0 is the no-effect control and ±100 the full control effect.

SMILES	LASV entry inh	HCMV antiviral	FMDV inh	Marburg entry inh	Vaccinia mCherry	Vaccinia Venus
CCOP(=S)(OCC)N1CCOCCOCCN(P(=S)(OCC)OCC)CCOCCOCC1	?	17	-14%	10µM*	-3%	2%
NNC(=O)c1csc(-c2ccccc2)n1	2%	12	24%	-4%	-9%	-9%
Cc1nc2ccn(Cc3ccco3)c(=O)c2cc1C(=O)NCc1ccc(F)cc1	?	5	-9%	·	-15%	-13%
COc1ccc(Nc2nc(-c3cccs3)nc3ccccc23)cc1	-22%	-102*	?	?	-30%	?
COc1ccccc1N(CC(=O)Nc1ccccc1C)S(C)(=O)=O	1%	-61*	·	3%	-10%	-11%
CCCCS(=O)(=O)CC(COc1ccccc1)OC(=O)c1ccccc1 (stereo unspecified)	-1%	-18	4%	-2%	·	7.9µM*
CCOC(=O)c1cc(S(=O)(=O)Nc2ccccc2OCC)[nH]n1	3%[46.1 µM]	4	21%	·	-3%	-13%
Cc1ccc(NC(=O)c2cc3c([nH]c2=O)CC(C)(C)CC3=O)cc1	·	·	·	·	-15%	-16%
Cc1ccc(NC(=O)CCS(=O)(=O)c2ccc3c(c2)oc(=O)n3C)c(Br)c1	8%[46.1 µM]	-20	-20%	·	-20%	-8%
COC(=O)Cc1c(O)ccn(CCc2c[nH]c3ccc(OC)cc23)c1=O	9%[46.1 µM]	-73*	0%	3%[46.1 µM]	i	5%
Cc1ccc(NC(=O)c2cccc(OCc3c(C)noc3C)c2)cc1S(=O)(=O)Nc1ccccc1Cl	?	-66*	32%	-18%	-19%	-29%
CC(=O)Nc1ccc(S(=O)(=O)Oc2ccc(N3C(=O)C4CCCCC4C3=O)cc2)cc1 (stereo unspecified)	-2%	-39	?	-1%	·	·
COc1cccc(C(=O)OCC(=O)c2ccc(S(=O)(=O)N3CCCCC3)cc2)c1OC	1%	-100*	?	?	-18%	-15%
COc1ccccc1N(C)S(=O)(=O)c1ccc(Cl)c(C(=O)OCc2c(C)noc2C)c1	11µM*	-31	?	?	-10%	-26%
O=C(CCN1C(=O)/C(=C\c2ccc(F)cc2)SC1=S)Nc1ccc(O)cc1	-28%	-16	-4%	-2%	0%	12%
CC(=O)N(Cc1ccc(F)cc1)c1cccc(C)c1C	-12%	?	-14%	-22%[46.1 µM]	-17%	-15%
CC(=O)c1c(C)[nH]c(C(=O)OCC(=O)Nc2ccccc2Cl)c1C	-26%	-10	18µM*	?	?	-27%
COc1cccc(CNC(=O)C2Cc3cc(S(=O)(=O)N4CCCCCC4)ccc3N2C(C)=O)c1 (stereo unspecified)	13%[46.1 µM]	21	-14%	·	-8%	0%
COc1cc(NC(=O)c2csc(-c3ccncc3)n2)cc(C(=O)Nc2cccc(C(F)(F)F)c2)c1	·	-16	-27%	·	-8%	-27%
COc1cccc(CN(C)C(=O)c2ccc(OCC(=O)Nc3cccc(C(F)(F)F)c3)c(OC)c2)c1	8.9µM*	-86*	?	?	?	?
CCCn1c2ccccc2c2nnc(SCC(=O)Nc3ncccn3)nc21	-2%	13	-9%	?	·	11µM*
CCCNC(=O)c1cnc2c(-c3ccc(OCC)c(OCC)c3)c(C)nn2c1-c1ccccc1	5%[46.1 µM]	-7	?	·	-8%	-16%
Nc1nc(OCc2ccccc2)c2[nH]cnc2n1	?	-73*	-20%	?	-21%	?
CCC[C@H]1COCCS(=O)(=O)N1Cc1cccc(F)c1	·	·	·	·	-6%	-18%
O=C(CCl)Nc1nc(-c2ccco2)c(-c2ccco2)s1	?	-69*	-29%	?	-17%	-14%
